# Source: the supplement of paper PMC6609913
# Structures can show the parent of a compound that is named as a salt. ± gives the standard deviation of the averaged measurements. In all, about 1,300 compounds were measured (“normalised cell viability”: median about 1, lowest 2% from about 0.14 on). The sample as a whole holds a higher share of the lowest values than the screen did.
# Tested on: V-C8 (BRCA2-deficient hamster cells)
# Test: normalised cell viability (fraction of plate median); higher = more viable cells (less toxic)
# Details: 5 µM
# Method in brief: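 Cell viability was measured with a resazurin assay, normalised to the plate median (modified robust per cent of sample) and averaged over triplicate wells. Hamster V-C8 cells lacking BRCA2 and V-C8 cells with BRCA2 restored were seeded in 96-well plates. After 24 h, library drugs from 10 mM DMSO stocks were added at a final 5 μM in 100 μl medium and left for 3 days (screen 1) or 6 days (screen 2), with solvent-only wells alongside.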
Structure (SMILES),normalised cell viability (treatment time: 3 days),normalised cell viability (treatment time: 6 days)
O=C1c2c(O)ccc(O)c2C(=O)c2c(NCCNCCO)ccc(NCCNCCO)c21 [Mitoxantrone dihydrochloride],0.143 ± 0.0017,0.116 ± 0.011
CN[C@@H]1[C@@H](O[C@H]2O[C@H](CO)[C@@H](N)[C@H](O)[C@H]2O)OC2C[C@@H](N)[C@@H](O[C@H]3[C@H](O)[C@@H](O)[C@H](N)C[C@@H]3N)OC2[C@@H]1O (some centres not stated) [Apramycin],0.995 ± 0.057,1.03 ± 0.019
CN1CCN(C2=Nc3ccccc3Oc3ccc(Cl)cc32)CC1 [Loxapine succinate],1.17 ± 0.063,1.15 ± 0.03
CCSc1ccc2c(c1)N(CCCN1CCN(C)CC1)c1ccccc1S2 [Thiethylperazine dimalate],0.932 ± 0.029,1.1 ± 0.35
"O=C1c2cccc(O)c2C(=O)c2c(O)cccc21 [1,8-Dihydroxyanthraquinone]",0.838 ± 0.065,0.78 ± 0.021
CCCCC(CC)CNC(=N)NC(=N)NCCCCCCNC(=N)NC(=N)NCC(CC)CCCC (configuration not stated) [Alexidine dihydrochloride],0.124 ± 0.0044,0.132 ± 0.0043
CCc1cccc(CC)c1NC(=O)CN(CC(=O)O)CC(=O)O [Etifenin],1.07 ± 0.047,1.04 ± 0.043
O=C(O)CCNC(=O)c1ccc(/N=N/c2ccc(O)c(C(=O)O)c2)cc1 [Balsalazide Sodium],0.973 ± 0.027,0.953 ± 0.13
Nc1ccn([C@H]2CC[C@@H](CO)O2)c(=O)n1 [Zalcitabine],1.02 ± 0.059,1.04 ± 0.044
CC(C)NCC(O)COc1ccc(COCCOC(C)C)cc1 (configuration not stated) [Bisoprolol fumarate],1.04 ± 0.044,1.16 ± 0.049
CN1CCN(C(c2ccccc2)c2ccc(Cl)cc2)CC1 (configuration not stated) [Chlorcyclizine hydrochloride],0.947 ± 0.019,0.979 ± 0.073
CO[C@H]1/C=C/O[C@@]2(C)Oc3c(C)c(O)c4c(c3C2=O)C2=NC3(CCN(CC(C)C)CC3)NC2=C(NC(=O)/C(C)=C\C=C\[C@H](C)[C@H](O)[C@@H](C)[C@@H](O)[C@@H](C)[C@H](OC(C)=O)[C@@H]1C)C4=O [Rifabutin],0.973 ± 0.096,0.876 ± 0.032
CN(C)CCn1nnnc1SCC1=C(C(=O)O)N2C(=O)[C@@H](NC(=O)Cc3csc(N)n3)[C@H]2SC1 [Cefotiam hydrochloride],0.996 ± 0.028,1.12 ± 0.093
Cc1ccccc1N1C(=O)c2cc(S(N)(=O)=O)c(Cl)cc2NC1C (configuration not stated) [Metolazone],1.11 ± 0.073,1.06 ± 0.07
CN1C2CCCC1CC(NC(=O)c1nn(C)c3ccccc13)C2 (configuration not stated) [Granisetron],0.973 ± 0.092,1.03 ± 0.051
COC(=O)CCc1ccc(OCC(O)CNC(C)C)cc1 (configuration not stated) [Esmolol hydrochloride],1.04 ± 0.077,0.939 ± 0.08
CCCNC(C)(C)COC(=O)c1ccccc1 [Meprylcaine hydrochloride],1 ± 0.042,1.25 ± 0.47
CC(=O)OC[C@H]1O[C@@H]([S-])[C@H](OC(C)=O)[C@@H](OC(C)=O)[C@@H]1OC(C)=O.CCP(CC)CC.[Au+] [Auranofin],0.117 ± 0.0046,0.141 ± 0.0027
Cc1c(N)c(=O)n(-c2ccccc2)n1C [Ampyrone],1.01 ± 0.12,1.06 ± 0.055
CCC(Cc1c(I)cc(I)c(N)c1I)C(=O)O (configuration not stated) [Iopanoic acid],0.999 ± 0.036,1.07 ± 0.033
Cc1cc(NS(=O)(=O)c2ccc(N)cc2)no1 [Sulfamethoxazole],1.02 ± 0.028,0.959 ± 0.076
C#C[C@]1(O)CC[C@H]2[C@@H]3CCc4cc(OC)ccc4[C@H]3CC[C@@]21C [Ethynylestradiol 3-methyl ether],0.844 ± 0.02,0.886 ± 0.17

Structure (SMILES),normalised cell viability (treatment time: 3 days),normalised cell viability (treatment time: 6 days)
Cc1cnc(C(=O)NCCc2ccc(S(=O)(=O)NC(=O)NC3CCCCC3)cc2)cn1 [Glipizide],1.093 ± 0.0089,1.13 ± 0.034
C#CCN[C@@H]1CCc2ccccc21 [Rasagiline],1.08 ± 0.055,1.06 ± 0.038
c1ccc(CC2=NCCN2)cc1 [Tolazoline hydrochloride],1 ± 0.025,0.98 ± 0.038
NC(=O)c1cnccn1 [Pyrazinamide],1.12 ± 0.057,1.05 ± 0.071
Clc1ccc(C(Cn2ccnc2)OCc2csc3c(Cl)cccc23)c(Cl)c1 (configuration not stated) [Sertaconazole nitrate],0.737 ± 0.18,0.821 ± 0.12
CC1=C(C(=O)O)N2C(=O)[C@@H](NC(=O)[C@H](N)c3ccccc3)[C@H]2SC1 [Cephalexin monohydrate],1.25 ± 0.026,1.09 ± 0.1
c1ccc2c(c1)CCCc1cc(NCCN3CCOCC3)nnc1-2,0.351 ± 0.016,0.496 ± 0.056
CCCCc1nc(Cl)c(CO)n1Cc1ccc(-c2ccccc2-c2nnn[nH]2)cc1 [Losartan],1.019 ± 0.0051,1.052 ± 0.0052
CC(=O)OCC(=O)[C@@]1(O)CC[C@H]2[C@@H]3CCC4=CC(=O)CC[C@]4(C)[C@@]3(F)[C@@H](O)C[C@@]21C [Fludrocortisone acetate],0.957 ± 0.08,1.11 ± 0.041
O=C1CN(/N=C/c2ccc([N+](=O)[O-])o2)C(=O)N1 [Nitrofurantoin],0.937 ± 0.025,1.15 ± 0.29
C[n+]1ccccc1/C=N/O [Pralidoxime chloride],1.03 ± 0.029,1.02 ± 0.06
Cc1cc(C2CCCCC2)n(O)c(=O)c1 [Ciclopirox ethanolamine],0.207 ± 0.012,0.23 ± 0.015
Nc1nc(=S)c2ncn([C@@H]3O[C@H](CO)[C@@H](O)[C@H]3O)c2[nH]1 [Thioguanosine],0.307 ± 0.013,0.28 ± 0.017
Nc1ccn([C@@H]2CS[C@H](CO)O2)c(=O)n1 [Lamivudine],0.147 ± 0.0082,0.139 ± 0.012
Clc1ccc(CO/N=C(\Cn2ccnc2)c2ccc(Cl)cc2Cl)c(Cl)c1 [Oxiconazole Nitrate],0.807 ± 0.043,0.898 ± 0.043
C[C@@H]1NC(=O)NC1=O [Methylhydantoin-5-(L)],1 ± 0.089,1.07 ± 0.013
Cc1ccnc2c1NC(=O)c1cccnc1N2C1CC1 [Nevirapine],0.942 ± 0.023,0.994 ± 0.039
Nc1ccn([C@@H]2O[C@H](CO)[C@@H](O)[C@@H]2O)c(=O)n1 [Cytarabine],0.206 ± 0.0091,0.196 ± 0.022
CNCCC=C1c2ccccc2C=Cc2ccccc21 [Norcyclobenzaprine],0.959 ± 0.045,0.835 ± 0.035
O=C1[C@H](CC[C@H](O)c2ccc(F)cc2)[C@@H](c2ccc(O)cc2)N1c1ccc(F)cc1 [Ezetimibe],1.02 ± 0.093,1.03 ± 0.022
CC1(C)[C@@H](OC(=O)CCC(=O)O)CC[C@]2(C)[C@H]3C(=O)C=C4[C@@H]5C[C@@](C)(C(=O)O)CC[C@]5(C)CC[C@@]4(C)[C@]3(C)CC[C@@H]12 [Carbenoxolone disodium salt],1 ± 0.041,1.15 ± 0.26
CC(CCc1ccc(O)cc1)NCCc1ccc(O)c(O)c1 (configuration not stated) [Dobutamine hydrochloride],1.01 ± 0.031,0.976 ± 0.027

Structure (SMILES),normalised cell viability (treatment time: 3 days),normalised cell viability (treatment time: 6 days)
Cc1cccc(N(C)C(=S)Oc2ccc3ccccc3c2)c1 [Tolnaftate],1 ± 0.041,0.983 ± 0.02
CC(C)/N=c1\cc2n(-c3ccc(Cl)cc3)c3ccccc3nc-2cc1Nc1ccc(Cl)cc1 [Clofazimine],0.148 ± 0.0016,0.133 ± 0.017
CC(C)(O)c1ccccc1CC[C@@H](SCC1(CC(=O)O)CC1)c1cccc(/C=C/c2ccc3ccc(Cl)cc3n2)c1 [Montelukast],1.09 ± 0.11,1.1 ± 0.052
CC(=O)[C@@]12O[C@](C)(c3ccccc3)O[C@@H]1C[C@H]1[C@@H]3CCC4=CC(=O)CC[C@]4(C)[C@H]3CC[C@@]12C [Algestone acetophenide],0.915 ± 0.05,0.945 ± 0.094
CCC(C)(CN(C)C)OC(=O)c1ccccc1 (configuration not stated) [Amyleine hydrochloride],1.074 ± 0.0072,1.02 ± 0.036
OCCN1CCN(CC/C=C2/c3ccccc3Sc3ccc(Cl)cc32)CC1 [Zuclopenthixol hydrochloride],0.605 ± 0.014,0.61 ± 0.032
C=CCOC(Cn1ccnc1)c1ccc(Cl)cc1Cl (configuration not stated) [Enilconazole],0.93 ± 0.04,0.943 ± 0.015
NC1CCN(c2nc3c(cc2F)c(=O)c(C(=O)O)cn3-c2ccc(F)cc2F)C1 (configuration not stated) [Tosufloxacin hydrochloride],1.01 ± 0.048,1.08 ± 0.024
O=C1c2c(O)cccc2Cc2cccc(O)c21 [Anthralin],1.03 ± 0.019,1.003 ± 0.0083
COc1cc2nc(N(C)CCCNC(=O)C3CCCO3)nc(N)c2cc1OC (configuration not stated) [Alfuzosin hydrochloride],0.987 ± 0.056,1.08 ± 0.08
CC(C)NC[C@@H](O)COc1cccc2ccccc12 [(R)-Propranolol hydrochloride],0.914 ± 0.085,1.06 ± 0.085
CC(C)NCC(O)COc1ccc(CCOCC2CC2)cc1 (configuration not stated) [Betaxolol hydrochloride],0.1577 ± 0.00096,0.136 ± 0.014
CCN(CC)C(=O)/C(C#N)=C/c1cc(O)c(O)c([N+](=O)[O-])c1 [Entacapone],0.957 ± 0.024,1.06 ± 0.059
CC1=Nc2ccc(Cl)cc2S(=O)(=O)N1 [Diazoxide],0.95 ± 0.024,1.01 ± 0.054
COC(=O)C1=C(C)NC(C)=C(C(=O)OCC(C)C)C1c1ccccc1[N+](=O)[O-] (configuration not stated) [Nisoldipine],0.889 ± 0.059,0.894 ± 0.019
N=C(N)c1ccc(OCCCCCOc2ccc(C(=N)N)cc2)cc1 [Pentamidine isethionate],0.596 ± 0.07,0.597 ± 0.085
CSc1ccc2c(c1)N(CCC1CCCCN1C)c1ccccc1S2 (configuration not stated) [Thioridazine hydrochloride],0.121 ± 0.0035,0.0951 ± 0.0067
CN[C@@H]1[C@@H](O)[C@@H](O[C@@H]2[C@@H](O)[C@H](O[C@H]3OC(CN)=CC[C@H]3N)[C@@H](N)C[C@H]2N)OC[C@]1(C)O [Sisomicin sulfate],0.157 ± 0.0072,0.145 ± 0.0056
CC(NCCC(c1ccccc1)c1ccccc1)c1ccccc1 (configuration not stated) [Fendiline hydrochloride],0.197 ± 0.018,0.496 ± 0.16
CN(C)CCN1C(=O)c2ccccc2N(C)c2ccccc21 [Dibenzepine hydrochloride],0.191 ± 0.011,0.215 ± 0.0073
CN1CCCCC1CCN1c2ccccc2Sc2ccc([S+](C)[O-])cc21 (configuration not stated) [Mesoridazine besylate],1.07 ± 0.07,1.07 ± 0.017
CCCC(=O)Nc1ncnc2c1ncn2[C@@H]1O[C@@H]2COP(=O)(O)O[C@H]2[C@H]1OC(=O)CCC [Bucladesine sodium salt],0.995 ± 0.021,1.04 ± 0.014
